# Assay: compound effects on lung adenocarcinoma cell viability – A549, calcein-AM fluorescence, 48 h, basal, profiling panel (AID 1162); further: test concentration not given here
# Conditions: higher = more signal
row,SMILES,z-score
1,Cc1ccc(N2C(=O)c3ccccc3[C@@H](C(=O)NC3CC3)[C@@H]2c2ccc(CO)cc2)nc1,-0.684
2,CCCCC(CC)C(O)C1C=CC2C(=O)N(Cc3ccccc3)C(=O)C2N1n1cnnc1 (stereo unspecified),-0.682
3,C[C@H]1NC(=O)[C@@]23C(=O)N[C@@H](Cc4ccccc4)C2[C@H](C)[C@@]2(C)O[C@H]2C3/C=C/C/C=C\CNC(=O)[C@@H]2CCCN2C1=O (stereo partly specified),-0.197
4,CC(=O)n1cc(C(O)C2C=CC3C(=O)N(c4ccccc4)C(=O)C3N2Nc2ccc([N+](=O)[O-])cc2)c2ccccc21 (stereo unspecified),-0.456
5,C[C@@]1([C@@H](NC(=O)c2ccc(-c3ccccc3)cc2)c2ccc(Cl)cc2)C[C@H]1C1CCCCC1,-1.18
6,C=CCNC(=O)[C@@H]1[C@H]2C(=O)O[C@H](c3ccccc3)[C@H](c3ccccc3)N2[C@H](c2ccc(O)cc2)[C@@]12C(=O)Nc1ccc(C#CCNC(N)=O)cc12,0.0067
7,C=C(/C(=C/C[C@H](OC(C)=O)c1ccccc1OCCO)c1cnc2ccccc2c1)C(C)C,0.689
8,COc1ccc(/C=C/C=O)cc1,0.637
9,COCCOC(=O)N1C(=O)[C@@]2(c3cc(C#Cc4ccc(OC)cc4)ccc31)[C@H](c1ccc(OCCO)cc1)N1[C@H](c3ccccc3)[C@H](c3ccccc3)OC(=O)[C@H]1[C@@H]2C(=O)N1CCN(c2ncccn2)CC1,-0.76
10,COc1ccc(CCNC(=O)[C@@]2(Sc3ccc(C)cc3)CC(=O)N(C3Cc4ccccc4C3)[C@@H]2c2ccc(CO)cc2I)cc1,2.04
11,COc1ccc([Si](C)(C)[C@@H]2[C@@H](CC(=O)N3CCC[C@H]3CO)O[C@]3(C(=O)N(c4ccccc4)c4ccccc43)[C@H]2C)cc1,1.61
12,COc1ccc(C#Cc2ccc3c(c2)[C@]2(C(=O)N3)[C@H](C(=O)NC[C@H](O)c3ccccc3)[C@H]3C(=O)O[C@H](c4ccccc4)[C@H](c4ccccc4)N3[C@@H]2c2ccc(O)cc2)cc1,0.0902
13,CC(C)C[C@@H]1NC(=O)[C@@H]2C[C@H](C(=O)O)[C@H](c3cccc(OCCO)c3)N2C1=O,0.196
14,CC#CC(=O)Oc1ccccc1C=CC(=O)OCC,-1.54
15,CO[C@H]1O[C@H](CO)[C@@H](OC(=O)Nc2ccccc2)[C@H](OC(=O)Nc2ccccc2)[C@@H]1OC(=O)Nc1ccccc1,-1.36
16,COCCOC(=O)N1C(=O)[C@@]2(c3ccccc31)[C@H](C(=O)N1CCc3cc(OC)c(OC)cc3C1)[C@H]1C(=O)O[C@H](c3ccccc3)[C@H](c3ccccc3)N1[C@@H]2c1ccc(OCCO)cc1,1.23
17,O=C1N(Cc2ccccc2)c2ccccc2[C@@H]2OC(c3ccc(OCCCO)cc3)=N[C@]12CCS(=O)(=O)c1ccccc1,-0.221
18,C=C(CCCC)C(=O)CC[C@@H](OC(=O)c1ccccc1-c1ccccc1C(=O)O)c1ccc(OCCO)cc1,-0.465

row,SMILES,z-score
1,NC(=O)N1C(=O)C2C(C1=O)C1C=C(c3ccc(CO)cc3)C2C(c2cccs2)N1Cc1cccc(OC(F)(F)F)c1 (stereo unspecified),1.56
2,COc1ccc([C@H]2OC[C@@H]3C[C@@H](Cc4ccccc4)C(=O)N32)cc1,-0.706
3,NC(=O)NCC#Cc1ccc2c(c1)[C@]1(C(=O)N2)[C@H](c2ccccc2OCCO)N2[C@H](c3ccccc3)[C@H](c3ccccc3)OC(=O)[C@H]2[C@@H]1C(=O)Nc1nc2ccccc2s1,0.334
4,COc1ccc(C(=O)Nc2ccc(CN3C(=O)[C@]4(O[C@H](CCO)[C@@H]([Si](C)(C)c5ccc(OC)cc5)[C@@H]4C)c4ccccc43)cc2)cc1,-3.8
5,C#C[C@H](O[Si](C#Cc1ccc(Oc2ccccc2)cc1)(C(C)C)C(C)C)c1ccccc1,-2.21
6,COc1ccc([Si](C)(C)[C@H]2[C@H](CCO)O[C@@]3(C(=O)N(Cc4ccc(N(C=O)c5ccccc5)cc4)c4ccccc43)[C@@H]2C)cc1,-0.585
7,CC(=O)NCCCC[C@@H]1NC(=O)[C@H]2C[C@@H](C(=O)NCCCCCCNC(=O)CS)[C@@H](c3ccc(O)cc3)N2C1=O,-0.224
8,C=CCNC(=O)[C@H]1[C@@H]2C(=O)O[C@@H](c3ccccc3)[C@@H](c3ccccc3)N2[C@@H](c2ccccc2OCCO)[C@]12C(=O)Nc1ccc(C#CCCO)cc12,0.126
9,O=C1O[C@@H](c2ccccc2)[C@@H](c2ccccc2)N2[C@@H](c3ccccc3OCCO)[C@]3(C(=O)Nc4ccc(C#CC5=CCCCC5)cc43)[C@@H](C(=O)N3CCCCCCC3)[C@H]12,-1.66
10,C=C[C@@H](COC(=O)OC(C)(C)C)N(Cc1ccc(OC)cc1)S(=O)(=O)c1ccc(Br)cc1,1.39
11,C=C(/C(=C/C[C@H](OC(C)=O)c1ccc(CO)o1)c1cc(C(=O)OC)ccc1OC)C(C)C,-0.431
12,COc1ccc(CCNC(=O)[C@@]2(Sc3ccc(C)cc3)CC(=O)N(C(C)C)[C@@H]2c2ccc(CO)cc2I)cc1,1.68
13,COc1ccc(CCNC(=O)[C@@]2(C)c3ccccc3C(=O)N(C(C)C)[C@H]2c2ccc(CO)cc2)cc1,0.133
14,CC(C)N1C(=O)[C@@]2(Cc3ccccc31)c1ccccc1C(=O)N(Cc1ccccc1Cl)[C@H]2c1ccc(CO)cc1,1.02
15,C=CCOC(=O)[C@H]1[C@@H]2C(=O)O[C@@H](c3ccccc3)[C@@H](c3ccccc3)N2[C@@H](c2ccc(OCCOC(=O)[C@H]3C[C@H]4C(=O)N[C@@H](CCCCN(C)C)C(=O)N4[C@H]3c3ccc(O)cc3)cc2)[C@]12C(=O)Nc1ccc(I)cc12,-0.041
16,CC(C)OC(=O)C=C1C[C@@H](c2ccccn2)O[C@@H](c2ccccn2)O1,-0.564
17,COC(=O)[C@@]1(Cc2ccc(OC)cc2)[C@H]2c3cc(C(=O)N(C)C)n(CCc4ccccn4)c3C[C@H]2CN1C(=O)c1ccccc1,-0.982
18,COC(=O)[C@@]1(Cc2ccccc2)N=C(c2ccc(OCCCO)cc2)O[C@H]1c1ccccc1,-1.98

# Reference: PubChem BioAssay
